# Over roughly 39,000 sequences, “fluorescence intensity (a.u.)” has its median near 4,300; the highest 2% begin near 39,000. The entries come from a sample that favours the highest values as a whole.
# Target: T1, OsSMF1 (Oryza sativa, UniProt Q6ZLB0 1-436)
# T1 sequence: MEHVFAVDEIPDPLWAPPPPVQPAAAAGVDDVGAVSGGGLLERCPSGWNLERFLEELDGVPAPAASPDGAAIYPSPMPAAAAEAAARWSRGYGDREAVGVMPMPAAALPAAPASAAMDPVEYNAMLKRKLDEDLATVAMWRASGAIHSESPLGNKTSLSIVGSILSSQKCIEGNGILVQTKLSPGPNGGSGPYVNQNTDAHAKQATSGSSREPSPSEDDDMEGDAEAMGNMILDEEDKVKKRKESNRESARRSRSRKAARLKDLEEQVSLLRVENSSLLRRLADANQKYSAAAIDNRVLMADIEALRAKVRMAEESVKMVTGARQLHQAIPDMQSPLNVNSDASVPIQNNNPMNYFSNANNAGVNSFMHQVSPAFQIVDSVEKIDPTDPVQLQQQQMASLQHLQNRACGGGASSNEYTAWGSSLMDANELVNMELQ
# Experiment: protein-binding microarray (RPBM); PBS, 2% BSA, 51.3 ng/ul salmon testes DNA, 50 uM zinc acetate, 200 nM TF, 25 C, 1 h; high values mean tight binding
# Settings: protein: recombinant; tags: N-terminal polyhistidine and DsRed monomer fusion (pET32a); chain copies: 2; label: CyDye5-dUTP incorporated in the synthesized complementary strand; 3' TTTTT single-stranded linker to array surface; dsDNA, one strand shown
# Outline: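 Binding signal is defined as the fluorescence intensity of each feature in arbitrary units, read on an Axon 4000B scanner. Transcription factors with N-terminal polyhistidine and DsRed fusions came from E. coli BL21-CodonPlus and were purified on Ni–NTA. They were incubated at 200 nM for 1 h at 25 °C on a custom Agilent array that had been made double-stranded with Cy5-dUTP, with 50 µM zinc acetate present, and the array was washed.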
row,Sequence,binding signal
1,TTCTCCCTCTACTATTGCTGACGCCACCAACGCCCATGTGCGGAGTCACCTAGTGCAG,13500 fluorescence intensity (a.u.)
2,CAGGCTACAGGGCATTTGTGTCATTTTGCAAGAAGGCATACGGAGTCACCTAGTGCAG,3380 fluorescence intensity (a.u.)
3,GATAGGAGGGGATAACTTGTTTCATATTTTGTGCCGGGTTCGGAGTCACCTAGTGCAG,3710 fluorescence intensity (a.u.)
4,ATCCACCGCTGAGTCCCAGACGAGCGAGGGCCAGATCATCCGGAGTCACCTAGTGCAG,3410 fluorescence intensity (a.u.)
5,GGTGTCGCGTCGCGTCTGCAGTAGAAATGGAAGCCTGGGGCGGAGTCACCTAGTGCAG,3230 fluorescence intensity (a.u.)
6,GGATGCATGCATGCTGATGATGTCAGGCTGATACGTGCGTCGGAGTCACCTAGTGCAG,7340 fluorescence intensity (a.u.)
7,AATATGAACTGATAGGATTTGTTTTCACACCATACCAAACCGGAGTCACCTAGTGCAG,59700 fluorescence intensity (a.u.)
8,TCGCTGCCCTCCCGCCCGTTGGCCGAAGGGGAAGAAGGGGCGGAGTCACCTAGTGCAG,36900 fluorescence intensity (a.u.)
9,TCACGCTGACCAAACACCATCTGTTATTCTGTTTGTTTGTCGGAGTCACCTAGTGCAG,3640 fluorescence intensity (a.u.)
10,TTGTGTGCATTTCGGCATTTGGCTACAAGATTCTTGCAGTCGGAGTCACCTAGTGCAG,39600 fluorescence intensity (a.u.)
11,TGTAGGTATAAGAGTGAGTTGGTGAATTATAGGGTAGACTCGGAGTCACCTAGTGCAG,7410 fluorescence intensity (a.u.)
12,CACAGTGCACGCACGCAGCTACAAAGATGTCGTACGACCACGGAGTCACCTAGTGCAG,3260 fluorescence intensity (a.u.)
13,CCGCACGCGCTCCCTTCACCCACCTCGATCGAGCTCCATGCGGAGTCACCTAGTGCAG,3570 fluorescence intensity (a.u.)
14,ACAAACGAACAAGACATGAAGCCGATGAGTCCAGCAGAGCCGGAGTCACCTAGTGCAG,3170 fluorescence intensity (a.u.)
15,AGAGGAAGAGGAAGAAGAGGTCATTCCGCCACGTCCCGGACGGAGTCACCTAGTGCAG,7090 fluorescence intensity (a.u.)
16,CAGTCAGTCAGTAGGTTCCCAGAATTTTCTCCCTGCAAACCGGAGTCACCTAGTGCAG,50200 fluorescence intensity (a.u.)
17,TACTTTAAGTACATGTATTAGTCAGCTGATATATACCTCACGGAGTCACCTAGTGCAG,4310 fluorescence intensity (a.u.)
18,GAGTCCGGCGTGATGCCGTGATGACGCCGCAACGCGGCATCGGAGTCACCTAGTGCAG,9060 fluorescence intensity (a.u.)
19,ACACTCTCGATGTATAGATTCACCCACGAGATGATGTGGCCGGAGTCACCTAGTGCAG,6570 fluorescence intensity (a.u.)
20,GAACTACTAAACGGTACGTCTTTTCGTTTAAAAGAATATCCGGAGTCACCTAGTGCAG,39400 fluorescence intensity (a.u.)
21,ACCAGGTGGCTACAGCTGGCTAAATACCCAGTCACTACCACGGAGTCACCTAGTGCAG,3680 fluorescence intensity (a.u.)
22,GGCTCAAAAGATTCATCTCGCGATTTCCATACAAACTGTACGGAGTCACCTAGTGCAG,46300 fluorescence intensity (a.u.)

row,Sequence,binding signal
1,CAGTAAGCTAGCAAACAAACACACAAGAATATTTGTGATCCGGAGTCACCTAGTGCAG,39900 fluorescence intensity (a.u.)
2,TCGATTCCAGCTGTGGCACCCATAGAGAAATGAGCCCGTCCGGAGTCACCTAGTGCAG,56300 fluorescence intensity (a.u.)
3,AAGCTCCCCGGCCAGGCCGCCATCGGCCACGTGAGGTACTCGGAGTCACCTAGTGCAG,4540 fluorescence intensity (a.u.)
4,ACCTACTAATAACTAGTTAATTGTCTATTGTGCCCCTAGTCGGAGTCACCTAGTGCAG,13700 fluorescence intensity (a.u.)
5,TAAAGCTTTTATGAATGAATAGCCTCGCTGGCAAGTGGGCCGGAGTCACCTAGTGCAG,3560 fluorescence intensity (a.u.)
6,TATATATTATACCATTAATGACTGATCCTACCCTCTCATACGGAGTCACCTAGTGCAG,3290 fluorescence intensity (a.u.)
7,AGCAAATATTTACTGTAGTACTACACTGTCAAATCATGTACGGAGTCACCTAGTGCAG,3610 fluorescence intensity (a.u.)
8,TTCTATTTTCGCATGTGGCATTTGTGGCTGCTTGCTAGACCGGAGTCACCTAGTGCAG,3690 fluorescence intensity (a.u.)
9,TCTAGACAATCAAGCCGCTAGAAGTTTCATAGAGTGGTAGCGGAGTCACCTAGTGCAG,7160 fluorescence intensity (a.u.)
10,ATCGTCGTCGCCGCCGCCTCCCATGTCGTTGCTGTCGCCGCGGAGTCACCTAGTGCAG,3240 fluorescence intensity (a.u.)
11,AACAGCTCAATTAATTAATCGCCCACACCGAAGCGCGCACCGGAGTCACCTAGTGCAG,39800 fluorescence intensity (a.u.)
12,TTCTACTATGTCATTCTAGTACTATATAAAACTACTATGCCGGAGTCACCTAGTGCAG,3690 fluorescence intensity (a.u.)
13,CTTAGTCGCCATTTTCTTCCCATATCCACGCGCCACGTGGCGGAGTCACCTAGTGCAG,25100 fluorescence intensity (a.u.)
14,GTTACATACTGTGATAGTTTGTTTAATGCTAAATCTAGTACGGAGTCACCTAGTGCAG,43300 fluorescence intensity (a.u.)
15,CTGACAGCTTTTAGTTCACAAATATCAGTAAGATTTCCCTCGGAGTCACCTAGTGCAG,43200 fluorescence intensity (a.u.)
16,TCTGACTGCCTCCGTCACTCCGTGCCTCGTTGGGAGCAGCCGGAGTCACCTAGTGCAG,5300 fluorescence intensity (a.u.)
17,GGGCAGATCCGGCGCCCGACGCCGGCGGATCCGCCGTCGTCGGAGTCACCTAGTGCAG,32500 fluorescence intensity (a.u.)
18,AATGTAGGCACCATACCATGACTGTTTTCACACATTGTACCGGAGTCACCTAGTGCAG,3580 fluorescence intensity (a.u.)
19,GCGAAGAACGCTTGCACTTGTGTGCAGCGACGCGCGAATTCGGAGTCACCTAGTGCAG,4440 fluorescence intensity (a.u.)
20,ATCGAAGGCGAGAGCTCTTCTTCTTCCCCTCCTCCAAGCACGGAGTCACCTAGTGCAG,60500 fluorescence intensity (a.u.)
21,CTCGATACAGAGTGAGCGGGGTATGGCAATGACGAGCTATCGGAGTCACCTAGTGCAG,3160 fluorescence intensity (a.u.)
22,GATTTTATTCGACGTGTCAGCTGACTCAGATGGTCGGTAGCGGAGTCACCTAGTGCAG,39100 fluorescence intensity (a.u.)

row,Sequence,binding signal
1,AGTGGAAGCAGGTCTTTTACTGATCGATCAAGGTCTGATGCGGAGTCACCTAGTGCAG,16800 fluorescence intensity (a.u.)
2,GTAGTCGTAATGTCATCGTCATCGACATCGATGTGTTGCTCGGAGTCACCTAGTGCAG,4940 fluorescence intensity (a.u.)
3,AAAGTCATGTCATCACGTATATATCACGTATACATATATACGGAGTCACCTAGTGCAG,4080 fluorescence intensity (a.u.)
4,GACATGAATTTTCCATCATATATTCATGCGGTTCATTATGCGGAGTCACCTAGTGCAG,4430 fluorescence intensity (a.u.)
5,ATAGTTAGGTGACAATTGACAAGTGTCAAGTTGTGTATGACGGAGTCACCTAGTGCAG,3360 fluorescence intensity (a.u.)
6,ACACAGCCACGCCCGTACGCAGCTACGTACGCACGCATCACGGAGTCACCTAGTGCAG,5670 fluorescence intensity (a.u.)
7,TCCGTGCTACAGCTAGCTACAGATATGTAGTCCGTCATTCCGGAGTCACCTAGTGCAG,45200 fluorescence intensity (a.u.)
8,CTCTCCTCTCCTCTTGGTGATGACTGATCGATGACCACCACGGAGTCACCTAGTGCAG,4680 fluorescence intensity (a.u.)
9,AGTACTAGTTGGAATCATATGTGTCTATGGAGTATATTTTCGGAGTCACCTAGTGCAG,3160 fluorescence intensity (a.u.)
10,GTTTTGGTATTGGCTATAAAATGACATGGATGTTATTGGACGGAGTCACCTAGTGCAG,4760 fluorescence intensity (a.u.)
11,TCTGACGGGCGATGACGACGACGACGGTGCAAAAGCCTGACGGAGTCACCTAGTGCAG,3310 fluorescence intensity (a.u.)
12,TCCATGCTGGTTTTAGTCCTACGTGACAATACAGTCAGCACGGAGTCACCTAGTGCAG,5640 fluorescence intensity (a.u.)
13,ACTAATTGTGGCCATGTTCATCGTGCAGTTCCTTGGATCTCGGAGTCACCTAGTGCAG,17300 fluorescence intensity (a.u.)
14,TTTACATGTGTAGATCTAATGATGTGTTAATGCTAGTATACGGAGTCACCTAGTGCAG,4500 fluorescence intensity (a.u.)
15,ACAATTTTAATGAAATCGTACATTATACTATATATGTTTTCGGAGTCACCTAGTGCAG,3150 fluorescence intensity (a.u.)
16,TAACCATGTAATTCCTCTGAAAATCCACAGATGAACTAGCCGGAGTCACCTAGTGCAG,3360 fluorescence intensity (a.u.)
17,TTCCTCCATCTTGACGTGGGACCCACCTGGAGATTCATCTCGGAGTCACCTAGTGCAG,4710 fluorescence intensity (a.u.)
18,ACTGCCATGGTTGCGGAGCAGGATGGTGACGTGGATCCCACGGAGTCACCTAGTGCAG,17700 fluorescence intensity (a.u.)
19,TGTGTCATGGCTGATGTCAGCTCAGCATATATATATTCAGCGGAGTCACCTAGTGCAG,14900 fluorescence intensity (a.u.)
20,CCCCACCACCTCATCGATCCGCGCCACCACCCAACCCACCCGGAGTCACCTAGTGCAG,4250 fluorescence intensity (a.u.)
